Reference: the antibiotic and cytotoxicity screens of Wong et al. (2023)
Among all 39,000 compounds or so, about 1,500 (3.8%) were called active. Only a selection was taken, and actives are over-represented in it overall.

Each compound was assayed on HSkMC (human skeletal muscle cells) (assay: cytotoxicity call (relative viability < 0.9)). Settings: 10 µM.
In the case of C[C@H](CO)N1C[C@H](C)[C@@H](CN(C)C(=O)Nc2ccc(C(F)(F)F)cc2)Oc2ccc(NC(=O)Cc3ccccc3)cc2CC1=O, the cytotoxicity call is reported as “inactive”.
For O=C(C[C@H]1C[C@H]2c3cc(NS(=O)(=O)c4ccccc4)ccc3O[C@H]2[C@H](CO)O1)NCC(F)(F)F, the cytotoxicity call was “inactive”.
For C[C@H]1CN([C@@H](C)CO)C(=O)c2cc(NS(=O)(=O)c3ccc(Cl)cc3)ccc2O[C@H]1CN(C)Cc1ccc(Cl)c(Cl)c1, the cytotoxicity call was “active”.
C[C@@H]1CN([C@@H](C)CO)C(=O)c2cc(NC(=O)NC3CCCCC3)ccc2O[C@@H](C)CCCCO[C@@H]1CN(C)C(=O)Nc1ccc2c(c1)OCO2 was tested, and the cytotoxicity call was “inactive”.
In the case of Nc1ccn([C@H]2CC[C@@H](CO)O2)c(=O)n1, the cytotoxicity call is reported as “inactive”.
With COc1ccc(C#Cc2ccc3c(c2)[C@]2(C(=O)N3)[C@H](C(=O)N3CCCCCCC3)[C@H]3C(=O)O[C@H](c4ccccc4)[C@H](c4ccccc4)N3[C@@H]2c2ccc(O)cc2)cc1 the cytotoxicity call was “inactive”.
In the case of O=C(O)CCCCN(CCc1ccccc1OCc1ccc(CCc2ccccc2)cc1)Cc1ccc(C(=O)O)cc1, the cytotoxicity call is reported as “inactive”.
With C[C@@H]1CCCCO[C@@H](CN(C)Cc2ccc(Cl)c(Cl)c2)[C@@H](C)CN([C@@H](C)CO)C(=O)c2cc(NS(=O)(=O)c3ccc(F)cc3)ccc2O1 the cytotoxicity call was “inactive”.
In the case of C[C@H]1CN([C@@H](C)CO)C(=O)Cc2cc(NS(=O)(=O)c3ccc(Cl)cc3)ccc2O[C@@H]1CN(C)Cc1ccc(C(F)(F)F)cc1, the cytotoxicity call is reported as “active”.
C[C@@H]1CCCCO[C@@H](CN(C)Cc2ccc(Cl)c(Cl)c2)[C@@H](C)CN([C@H](C)CO)C(=O)c2cc(NS(=O)(=O)c3ccc(F)cc3)ccc2O1 was tested, and the cytotoxicity call was “inactive”.
Cc1noc(C)c1NC(=O)Nc1ccc2c(c1)C(=O)N([C@@H](C)CO)C[C@@H](C)[C@H](CN(C)Cc1ccc(C(F)(F)F)cc1)O2 was tested, and the cytotoxicity call was “inactive”.
COc1ccc2c3c(n(c2c1)C)[C@H](CO)N(C[C@]13CCN(CC1)C(=O)c1cnccn1)C(=O)c1cnccn1 was tested, and the cytotoxicity call was “inactive”.
For C[C@@H]1CN([C@H](C)CO)C(=O)Cc2cc(NC(=O)Nc3ccc4c(c3)OCO4)ccc2O[C@H]1CN(C)Cc1ccc(C(F)(F)F)cc1, the cytotoxicity call was “active”.
With COc1ccc(NC(=O)N(C)C[C@H]2Oc3c(NC(=O)C4CC4)cccc3C(=O)N([C@H](C)CO)C[C@H]2C)cc1 the cytotoxicity call was “inactive”.
For C[C@@H]1CN([C@H](C)CO)C(=O)c2cc(NS(=O)(=O)c3ccc(Cl)cc3)ccc2O[C@@H](C)CCCCO[C@@H]1CN(C)Cc1ccc(Cl)c(Cl)c1, the cytotoxicity call was “inactive”.
With Cn1cnc(S(=O)(=O)N2C[C@@H](O)COC[C@H]3O[C@H](CC(=O)N4CCN(c5ccccc5)CC4)CC[C@@H]32)c1 the cytotoxicity call was “inactive”.
C[C@@H]1CN([C@@H](C)CO)C(=O)c2cccc(NC(=O)Nc3cccc4ccccc34)c2O[C@H]1CN(C)C(=O)NC1CCCCC1 was tested, and the cytotoxicity call was “inactive”.
For C[C@@H]1CN([C@H](C)CO)C(=O)Cc2cc(NC(=O)Cc3cn(C)c4ccccc34)ccc2O[C@@H]1CN(C)Cc1ccc(C(F)(F)F)cc1, the cytotoxicity call was “inactive”.
With C[C@@H]1CN([C@H](C)CO)C(=O)Cc2cc(NC(=O)Nc3ccc(C(F)(F)F)cc3)ccc2O[C@@H]1CN(C)C(=O)Nc1ccc(F)cc1 the cytotoxicity call was “inactive”.
For CC(C)NC(=O)Nc1ccc2c(c1)C(=O)N([C@H](C)CO)C[C@H](C)[C@@H](CN(C)S(=O)(=O)c1ccccc1)O2, the cytotoxicity call was “inactive”.
Cc1noc(C)c1S(=O)(=O)Nc1ccc2c(c1)C(=O)N([C@@H](C)CO)C[C@@H](C)[C@@H](CN(C)S(=O)(=O)c1cn(C)cn1)O2 was tested, and the cytotoxicity call was “inactive”.
In the case of O=C(N[C@@H](c1ccc(-c2ccccc2)cc1)c1cnccn1)C1CCN(CCCOc2ccccc2)CC1, the cytotoxicity call is reported as “inactive”.
In the case of C[C@H](CO)N1C[C@H](C)[C@@H](CN(C)S(C)(=O)=O)Oc2ccc(NC(=O)Nc3ccc(F)cc3)cc2CC1=O, the cytotoxicity call is reported as “inactive”.
In the case of C[C@@H]1CN([C@@H](C)CO)C(=O)c2cc(NS(=O)(=O)c3ccccc3)ccc2O[C@@H]1CN(C)Cc1ccc(Cl)c(Cl)c1, the cytotoxicity call is reported as “active”.
With CCC(=O)Nc1ccc(C)c(C)c1 the cytotoxicity call was “inactive”.
For C[C@H]1CN([C@@H](C)CO)C(=O)c2cccc(NC(=O)c3cnccn3)c2O[C@@H]1CN(C)CC1CCCCC1, the cytotoxicity call was “inactive”.
C[C@@H]1CN([C@@H](C)CO)C(=O)c2cccc(NC(=O)NC3CCCCC3)c2O[C@@H]1CN(C)C(=O)Nc1ccc(C(F)(F)F)cc1 was tested, and the cytotoxicity call was “active”.
For CC1CC2C3CC(F)C4=CC(=O)C=CC4(C)C3(F)C(O)CC2(C)C1(O)C(=O)COC(=O)C(C)(C)C (configuration not stated), the cytotoxicity call was “inactive”.
With COc1ccc(C#Cc2cnc3c(c2)C(=O)N([C@@H](C)CO)C[C@@H](C)[C@H](CN(C)CC2CCOCC2)O3)cc1 the cytotoxicity call was “inactive”.
COc1ccc(S(=O)(=O)N(C)C[C@H]2Oc3ncc(-c4ccncc4)cc3C(=O)N([C@@H](C)CO)C[C@@H]2C)cc1 was tested, and the cytotoxicity call was “inactive”.
With O=C(CCNCCO)c1ccccc1 the cytotoxicity call was “inactive”.
With C[C@H]1CN([C@@H](C)CO)C(=O)Cc2cc(NC(=O)Nc3ccc(C(F)(F)F)cc3)ccc2O[C@H]1CN(C)C(=O)Nc1ccc(C(F)(F)F)cc1 the cytotoxicity call was “active”.
In the case of C[C@H](CO)N1C[C@H](C)[C@@H](CN(C)Cc2ccc(Cl)c(Cl)c2)Oc2ccc(NC(=O)Nc3ccc(F)cc3)cc2C1=O, the cytotoxicity call is reported as “inactive”.
With C[C@H]1CN([C@@H](C)CO)C(=O)Cc2cc(NC(=O)C3CCCCC3)ccc2O[C@@H]1CN(C)Cc1ccc(C(F)(F)F)cc1 the cytotoxicity call was “inactive”.
For C[C@H](CO)N1C[C@H](C)[C@H](CN(C)Cc2ccc(C(F)(F)F)cc2)Oc2ccc(NC(=O)CCCCCC(=O)Nc3ccccc3N)cc2CC1=O, the cytotoxicity call was “inactive”.
With C[C@@H]1CN([C@@H](C)CO)C(=O)c2cc(NC(=O)Nc3ccc(C(F)(F)F)cc3)ccc2O[C@@H]1CN(C)Cc1ccc(Oc2ccccc2)cc1 the cytotoxicity call was “active”.
For C[C@@H]1CN([C@@H](C)CO)C(=O)c2cc(NC(=O)NC3CCCCC3)ccc2O[C@@H]1CN(C)C(=O)Nc1cccc2ccccc12, the cytotoxicity call was “active”.
C[C@H](CO)N1C[C@H](C)[C@H](CN(C)Cc2ccc(Oc3ccccc3)cc2)Oc2ccc(NS(=O)(=O)c3ccc(F)cc3)cc2CC1=O was tested, and the cytotoxicity call was “active”.
With C[C@@H]1CN([C@@H](C)CO)C(=O)c2cc(NC(=O)Nc3ccc4c(c3)OCO4)ccc2O[C@@H](C)CCCCO[C@H]1CN(C)C(=O)c1ccccc1 the cytotoxicity call was “inactive”.
With C[C@@H]1CN([C@H](C)CO)C(=O)c2cc(NC(=O)Nc3ccc(F)cc3)ccc2O[C@@H](C)CCCCO[C@@H]1CN(C)Cc1ccccc1 the cytotoxicity call was “inactive”.
For CN(C)CCCC1(c2ccc(F)cc2)OCc2cc(C#N)ccc21.O=C(O)C(=O)O (configuration not stated), the cytotoxicity call was “inactive”.
For Cc1ccc(S(=O)(=O)Nc2ccc3c(c2)C(=O)N([C@@H](C)CO)C[C@H](C)[C@H](CN(C)Cc2ccc(C(=O)O)cc2)OCCCC[C@H](C)O3)cc1, the cytotoxicity call was “inactive”.
With C[C@@H]1CN([C@H](C)CO)C(=O)c2cc(NC(=O)Nc3ccc(C(F)(F)F)cc3)ccc2O[C@H]1CN(C)C(=O)NC1CCCCC1 the cytotoxicity call was “inactive”.
In the case of COc1ccc(NC(=O)N(C)C[C@H]2OCCCC[C@@H](C)Oc3ccc(NC(=O)C4CCCCC4)cc3C(=O)N([C@@H](C)CO)C[C@H]2C)cc1, the cytotoxicity call is reported as “inactive”.
For COc1ccc2c3c([nH]c2c1)[C@H](CO)N(Cc1ccncc1)C[C@]13CCN(CC1)Cc1ccc(cc1)-c1ccccn1, the cytotoxicity call was “inactive”.
C[C@@H]1CN([C@@H](C)CO)C(=O)Cc2cc(NS(=O)(=O)c3ccc(Cl)cc3)ccc2O[C@@H]1CN(C)Cc1ccc(Cl)c(Cl)c1 was tested, and the cytotoxicity call was “active”.
With C[C@H]1CN([C@@H](C)CO)C(=O)c2cccc(NC(=O)c3ccc(-c4nccs4)cc3)c2O[C@H]1CN(C)Cc1ccc(Cl)c(Cl)c1 the cytotoxicity call was “inactive”.
COc1ccc(NC(=O)N(C)C[C@@H]2Oc3c(NC(=O)Nc4cccc5ccccc45)cccc3C(=O)N([C@H](C)CO)C[C@H]2C)cc1 was tested, and the cytotoxicity call was “inactive”.
O=C(/C=C/c1ccc(O)c(O)c1)O[C@@H]1C[C@](OC(=O)/C=C/c2ccc(O)c(O)c2)(C(=O)O)C[C@@H](OC(=O)/C=C/c2ccc(O)c(O)c2)[C@H]1O was tested, and the cytotoxicity call was “inactive”.
In the case of Cc1cnc2c(c1NCCN(C)C)c(=O)n(C)c(=O)n2C, the cytotoxicity call is reported as “inactive”.
For C=CC[C@@H](CC(=O)N(CCO)Cc1ccccc1)C(=O)N[C@@H](COC(=O)[C@H](CC=C)CC(=O)OC(C)(C)C)Cc1c[nH]c2ccccc12, the cytotoxicity call was “inactive”.
With C[C@H](CO)N1C[C@H](C)[C@H](CN(C)C(=O)Nc2ccc3c(c2)OCO3)OCc2cn(nn2)CCCC1=O the cytotoxicity call was “inactive”.
In the case of COCC(=O)Nc1ccc2c(c1)C(=O)N(C)C[C@H](OC)[C@@H](C)CN(Cc1ccccc1OC)[C@H](C)CO2, the cytotoxicity call is reported as “inactive”.
In the case of C[C@@H]1CN([C@@H](C)CO)C(=O)c2cc(NC(=O)c3ccccc3)ccc2O[C@@H](C)CCCCO[C@H]1CN(C)C(=O)c1ccccc1, the cytotoxicity call is reported as “inactive”.
With COc1ccc(CN(C)C[C@@H]2OCCCC[C@H](C)Oc3ccc(NC(=O)CCC(F)(F)F)cc3C(=O)N([C@@H](C)CO)C[C@@H]2C)cc1 the cytotoxicity call was “inactive”.
C[C@@H]1CN([C@H](C)CO)C(=O)Cc2cc(NC(=O)Nc3ccc4c(c3)OCO4)ccc2O[C@@H]1CN(C)Cc1ccc(-c2ccccc2)cc1 was tested, and the cytotoxicity call was “active”.
For CC(C)NC(=O)Nc1ccc2c(c1)C(=O)N([C@@H](C)CO)C[C@@H](C)[C@@H](CN(C)S(C)(=O)=O)OCCCC[C@@H](C)O2, the cytotoxicity call was “inactive”.
With CCCNC(=O)N1C[C@@H](C)[C@@H](OC)CN(C)C(=O)c2ccc(NS(=O)(=O)CC(F)(F)F)cc2OC[C@@H]1C the cytotoxicity call was “inactive”.
C[C@@H]1CN([C@H](C)CO)C(=O)Cc2cc(NS(=O)(=O)c3ccc(F)cc3)ccc2O[C@@H]1CN(C)Cc1ccc(Oc2ccccc2)cc1 was tested, and the cytotoxicity call was “active”.
In the case of C[C@H]1CN([C@@H](C)CO)C(=O)CCCn2nncc2CO[C@@H]1CN(C)S(=O)(=O)c1ccc(-n2cccn2)cc1, the cytotoxicity call is reported as “inactive”.
Cc1cn(-c2cc(NC(=O)c3ccc(C)c(Nc4nccc(-c5cccnc5)n4)c3)cc(C(F)(F)F)c2)cn1 was tested, and the cytotoxicity call was “active”.
For COCC#Cc1ccc2c(c1)O[C@@H](CN(C)C(=O)COC)[C@H](C)CN([C@@H](C)CO)S2(=O)=O, the cytotoxicity call was “inactive”.
For O=C(Cc1ccncc1)Nc1ccc2c(c1)[C@@H]1C[C@H](CC(=O)N3CCc4ccccc4C3)O[C@@H](CO)[C@@H]1O2, the cytotoxicity call was “inactive”.
In the case of Cc1noc(C)c1NC(=O)N(C)C[C@H]1Oc2ccc(NS(=O)(=O)c3cn(C)cn3)cc2CC(=O)N([C@H](C)CO)C[C@H]1C, the cytotoxicity call is reported as “inactive”.
For C[C@H](O)C#Cc1ccc2c(c1)O[C@H](CN(C)C(=O)Nc1ccccc1)[C@@H](C)CN([C@H](C)CO)S2(=O)=O, the cytotoxicity call was “inactive”.
With C[C@@H]1CN([C@H](C)CO)C(=O)c2cccc(NS(=O)(=O)c3ccc(F)cc3)c2O[C@@H]1CN(C)S(=O)(=O)c1ccc(F)cc1 the cytotoxicity call was “inactive”.
With C[C@H]1CN([C@@H](C)CO)C(=O)Cc2cc(NC(=O)CCCCCC(=O)Nc3ccccc3N)ccc2O[C@@H]1CN(C)Cc1ccc(C(F)(F)F)cc1 the cytotoxicity call was “inactive”.
